# Data taken from PubChem BioAssay.
# Values without a mark were called inactive. Where a call stands in place of a potency, no number is given. For some assays here: Potency and affinity values are given separately. Active and inactive are the calls of the source. Unless noted, the rule behind the calls is not given here.
# Key:
# [1] = antimalarial activity against Dd2 strain (AID 2302;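 active = growth inhibition above 50% at the single 2 µM test dose, taken to imply half-maximal potency below 2 µM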); details: P. falciparum Dd2 in RBCs, LDH growth readout, 72 h; at 2 µM; stronger effect = higher value
# [2] = human hepatoma cell viability loss – ATP luminescence, cytotoxicity control for P. falciparum antimalarial project, primary screen (AID 2303;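 active = inhibition above 50%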); details: HepG2 viability, 24-48 h, at 10 µM, stronger effect = higher value
# [3] = target: L-lactate dehydrogenase (Plasmodium falciparum (isolate CDC / Honduras)) (UniProt Q27743); experiment: PfLDH activity inhibition – cell lysate, 3D7 strain, counter-screen for P. falciparum growth inhibition project (AID 2304); details: P. falciparum 3D7 crude extract, LDH APAD/NBT absorbance; at 2 µM; stronger effect = higher value
# Chain of L-lactate dehydrogenase (Plasmodium falciparum (isolate CDC / Honduras)) (Q27743 whole entry, looked up): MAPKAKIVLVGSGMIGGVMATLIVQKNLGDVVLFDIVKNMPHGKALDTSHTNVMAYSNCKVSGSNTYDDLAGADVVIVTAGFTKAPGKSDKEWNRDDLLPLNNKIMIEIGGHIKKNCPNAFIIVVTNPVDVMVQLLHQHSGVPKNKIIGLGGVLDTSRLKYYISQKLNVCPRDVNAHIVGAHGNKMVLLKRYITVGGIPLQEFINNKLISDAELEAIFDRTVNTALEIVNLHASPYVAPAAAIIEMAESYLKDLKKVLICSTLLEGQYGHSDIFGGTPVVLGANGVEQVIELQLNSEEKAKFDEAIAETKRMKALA
# [4] = inhibition of 3D7 malaria parasite growth – strain 3D7 (AID 2306); details: P. falciparum 3D7 erythrocytic growth, LDH absorbance, 72 h; at 2 µM; stronger effect = higher value
# [5] = target: Calcium-dependent protein kinase 1 (Plasmodium falciparum (isolate 3D7)) (UniProt P62344); experiment: PfCDPK1 kinase inhibitors, biochemical, TCAMS library (AID 1159585; cut-off not given, nearly all actives have IC50 up to about 0.98 µM;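 note: inhibitors leave more ATP so luminescence rises with inhibition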); details: recombinant PfCDPK1, Kinase-Glo ATP depletion luminescence
# Chain of Calcium-dependent protein kinase 1 (Plasmodium falciparum (isolate 3D7)) (P62344 whole entry, looked up): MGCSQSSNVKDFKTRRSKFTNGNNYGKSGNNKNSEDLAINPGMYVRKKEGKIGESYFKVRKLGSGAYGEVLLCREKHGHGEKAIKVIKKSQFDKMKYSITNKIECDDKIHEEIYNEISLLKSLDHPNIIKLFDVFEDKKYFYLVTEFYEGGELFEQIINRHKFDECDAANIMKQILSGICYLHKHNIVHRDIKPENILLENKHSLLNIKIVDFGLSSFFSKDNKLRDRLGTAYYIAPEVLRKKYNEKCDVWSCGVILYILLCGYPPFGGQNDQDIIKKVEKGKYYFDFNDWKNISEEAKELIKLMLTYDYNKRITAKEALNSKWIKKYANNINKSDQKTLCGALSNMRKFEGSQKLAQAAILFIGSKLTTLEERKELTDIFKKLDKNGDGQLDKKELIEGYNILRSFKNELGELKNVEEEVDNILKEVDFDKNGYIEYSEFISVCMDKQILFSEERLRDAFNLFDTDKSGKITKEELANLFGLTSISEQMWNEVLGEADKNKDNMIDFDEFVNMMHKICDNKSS
# [6] = target: Plasmodium falciparum protein kinase 6 (PK6, PF3D7_1337100) (UniProt Q8IDW1); experiment: PfPK6 kinase inhibitors, biochemical, TCAMS library (AID 1159586); details: recombinant PfPK6, Kinase-Glo ATP depletion luminescence
# Chain of Plasmodium falciparum protein kinase 6 (PK6, PF3D7_1337100) (Q8IDW1 1-305): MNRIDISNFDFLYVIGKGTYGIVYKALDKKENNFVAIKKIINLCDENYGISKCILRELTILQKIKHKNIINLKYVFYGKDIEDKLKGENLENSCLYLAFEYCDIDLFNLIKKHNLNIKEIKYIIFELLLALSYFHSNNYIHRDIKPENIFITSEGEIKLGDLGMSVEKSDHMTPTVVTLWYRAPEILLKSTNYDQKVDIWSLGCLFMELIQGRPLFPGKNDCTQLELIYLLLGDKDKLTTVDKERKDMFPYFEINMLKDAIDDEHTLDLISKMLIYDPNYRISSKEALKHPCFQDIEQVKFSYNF
# [7] = target: Protein kinase 7 (PK7), Plasmodium falciparum 3D7 (PF3D7_0213400) (UniProt Q7YTF7); experiment: inhibition of Plasmodium PK7 catalytic activity – biochemical, TCAMS antimalarial set, Kinase-Glo luminescence (AID 1159587); details: recombinant PfPK7, Kinase-Glo ATP depletion luminescence
# Chain of Protein kinase 7 (PK7), Plasmodium falciparum 3D7 (PF3D7_0213400) (Q7YTF7 1-343): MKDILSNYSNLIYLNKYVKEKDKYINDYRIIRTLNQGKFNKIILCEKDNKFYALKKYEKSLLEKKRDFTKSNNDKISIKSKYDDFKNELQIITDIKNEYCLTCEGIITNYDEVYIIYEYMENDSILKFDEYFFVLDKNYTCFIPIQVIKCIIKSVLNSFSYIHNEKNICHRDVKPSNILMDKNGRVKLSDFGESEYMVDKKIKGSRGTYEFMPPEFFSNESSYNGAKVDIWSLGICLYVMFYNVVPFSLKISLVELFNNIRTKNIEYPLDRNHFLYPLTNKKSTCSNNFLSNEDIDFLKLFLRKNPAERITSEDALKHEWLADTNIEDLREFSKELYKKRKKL
# [8] = target: Calcium-dependent protein kinase 4 (Plasmodium falciparum (isolate 3D7)) (UniProt Q8IBS5); experiment: PfCDPK4 kinase inhibitors, biochemical, TCAMS library (AID 1159588; cut-off not given, nearly all actives have IC50 up to about 0.91 µM); details: recombinant PfCDPK4, Kinase-Glo ATP depletion luminescence
# Chain of Calcium-dependent protein kinase 4 (Plasmodium falciparum (isolate 3D7)) (Q8IBS5 whole entry, looked up): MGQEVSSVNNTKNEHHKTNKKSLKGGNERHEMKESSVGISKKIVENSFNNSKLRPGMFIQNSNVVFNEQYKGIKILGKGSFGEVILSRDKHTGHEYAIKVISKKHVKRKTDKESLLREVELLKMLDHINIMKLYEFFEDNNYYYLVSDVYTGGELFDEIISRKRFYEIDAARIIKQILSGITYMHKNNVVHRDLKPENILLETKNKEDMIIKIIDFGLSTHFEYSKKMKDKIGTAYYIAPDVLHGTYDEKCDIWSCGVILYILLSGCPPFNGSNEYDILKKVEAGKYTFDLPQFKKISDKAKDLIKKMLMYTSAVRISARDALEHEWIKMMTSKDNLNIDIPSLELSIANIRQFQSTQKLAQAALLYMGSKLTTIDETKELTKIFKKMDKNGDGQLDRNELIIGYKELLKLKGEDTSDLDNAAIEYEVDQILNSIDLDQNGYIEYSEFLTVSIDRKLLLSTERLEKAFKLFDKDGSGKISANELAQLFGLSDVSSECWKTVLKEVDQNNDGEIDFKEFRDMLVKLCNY
Compound,growth inhibition [1],inhibition [2],inhibition [3] [%],growth inhibition [4],outcome [5],outcome [6],outcome [7],outcome [8]
Cc1cc(C(=O)CN2C(=O)NC3(CCOc4ccccc43)C2=O)c(C)n1Cc1ccco1 (stereo not given),42%,13%,5,93% (active),inactive,inactive,inactive,inactive
COc1ccc(-c2cnc3[nH]cc(-c4ccc(CCC(=O)O)cc4)c3c2)cn1,95% (active),25%,-5,98% (active),inactive,inactive,inactive,inactive
Cc1cc(Nc2ccncc2)n2nc(C)c(-c3ccc(Cl)cc3)c2n1,99% (active),-9%,2,101% (active),inactive,inactive,inactive,inactive
O=C(Nc1ccc(-c2ccc(-c3nc4ccccc4[nH]3)s2)cc1)Nc1ccc(Cl)c(Cl)c1,99% (active),89% (active),2,102% (active),inactive,inactive,inactive,inactive
CCCCN1CCN(CCCNc2c3ccccc3nc3ccccc23)CC1,70% (active),26%,-7,101% (active),inactive,inactive,inactive,inactive
O=C(Nc1nc2cc(S(=O)(=O)NCCc3cccc(F)c3)ccc2n1CCCn1ccnc1)c1ccc(Cl)cc1,8%,-24%,0,90% (active),inactive,inactive,inactive,inactive
O=C(Nc1ccc(CCN2CCC(c3nc(COCC(F)(F)F)c(-c4ccccc4)o3)CC2)cc1)c1ccc(F)cc1,3%,9%,3,86% (active),inactive,inactive,inactive,inactive
CCOc1ccc(-c2cc3nc(C4CCNCC4)c(C(=O)Nc4ccc(C)cc4Cl)cn3n2)cc1,22%,63% (active),2,95% (active),inactive,inactive,inactive,inactive
CCN(CC1CCN(CC2(O)CCOCC2)CC1)c1cc(C)nc(Nc2ccc(Cl)cc2)n1,99% (active),34%,-4,101% (active),inactive,inactive,inactive,inactive
CCCN(CCC)CCOc1ccc(C(O)(C#CC(O)(c2ccc(OCCN(CCC)CCC)cc2)c2cccc(Cl)c2)c2cccc(Cl)c2)cc1 (stereo not given),98% (active),100% (active),6,101% (active),inactive,inactive,inactive,inactive
CN(C)C(=O)c1ccc(CN(Cc2cccc(OC(C)(C)C)c2)Cc2ccc3c(c2)OCCO3)cc1,96% (active),0%,-2,96% (active),inactive,inactive,inactive,inactive
Clc1ccc(OC2CCC(Cn3ccnc3)(c3ccc(Cl)cc3Cl)CC2)c(Cl)c1 (stereo not given),86% (active),4%,-4,98% (active),inactive,inactive,inactive,inactive
COc1cc(CNCCCNc2nc3ccsc3c(=O)[nH]2)c2[nH]cc(Cl)c2c1,-2%,29%,2,96% (active),inactive,inactive,inactive,inactive
COC(=O)c1ccc(OCC(O)CO)cc1O (stereo not given),23%,4%,5,101% (active),inactive,inactive,inactive,inactive
CN(C)c1ccc(C2(c3ccccc3)N=C(N)N(CCCc3ccccc3)C2=O)cc1 (stereo not given),97% (active),4%,0,99% (active),inactive,inactive,inactive,inactive
Cc1cc(N[C@@H](Cc2ccccc2)C(=O)NCCc2ccccc2)nc(NCCOc2ccccc2)n1,14%,10%,-3,95% (active),inactive,inactive,inactive,inactive
O=C(NCCN1CCN(S(=O)(=O)c2ccc(OC3CCNCC3)c(Br)c2)CC1)c1ccc(Cl)c(Cl)c1,-3%,1%,-3,89% (active),inactive,inactive,inactive,inactive
O=C(/C=C/c1ccc(Cl)c(Cl)c1)N1CCC(NCc2c[nH]c3ccccc23)CC1,4%,36%,-2,94% (active),inactive,inactive,inactive,inactive
COc1ccc2c(c1)CCCC2NCCCCNC(=O)c1ccc(NC(=O)c2ccc(Cl)cc2)cc1 (stereo not given),49%,27%,-7,100% (active),inactive,inactive,inactive,inactive
CCc1cn2c3c(cc(C(=O)N[C@@H](Cc4cccc(F)c4)[C@H](O)CNC4CCOCC4)cc13)N(C)S(=O)(=O)CC2,97% (active),-2%,-2,97% (active),inactive,inactive,inactive,inactive

Compound,growth inhibition [1],inhibition [2],inhibition [3] [%],growth inhibition [4],outcome [5],outcome [6],outcome [7],outcome [8]
CCN(CC)CCN(Cc1ccc(-c2ccc(C(F)(F)F)cc2)cc1)C(=O)Cn1cc(CCCCc2cccc(F)c2F)c(=O)c2ccccc21,22%,18%,-5,90% (active),inactive,inactive,inactive,inactive
CC(C)CC1c2[nH]c3ccccc3c(=O)c2CN1C(=O)OC(C)(C)C (stereo not given),96% (active),2%,-4,97% (active),inactive,inactive,inactive,inactive
CN1CCN(c2ccc(Nc3nc(N)c4ccn(C5CCC5)c4n3)cc2)CC1,47%,-3%,2,93% (active),inactive,inactive,inactive,inactive
CCN(CC)CCN(Cc1ccc(-c2ccc(C(F)(F)F)cc2)cc1)C(=O)Cn1c(CCc2cccc(F)c2F)nc(=O)c2ccc(C)cc21,58% (active),39%,-2,99% (active),inactive,inactive,inactive,inactive
O=C(NCCCCN1CCC(c2ccc3c(c2OCCO)CCCC3)CC1)c1ccc2oc(-c3ccc(C(F)(F)F)cc3)cc2c1,56% (active),54% (active),4,93% (active),inactive,inactive,inactive,inactive
CCCC(C)Nc1nc(C)cc(N[C@@H](Cc2ccccc2)C(=O)NCCc2ccccc2)n1 (stereo not given in full),68% (active),11%,-3,97% (active),inactive,inactive,inactive,inactive
CSc1cccc(NC(=O)c2cc3ccccc3oc2=O)c1,75% (active),-4%,4,92% (active),inactive,inactive,inactive,inactive
O=C(Cn1c(CCc2cccc(F)c2F)nc(=O)c2ccccc21)N(CCCN1CCCC1)Cc1ccc(-c2ccc(C(F)(F)F)cc2)cc1,80% (active),54% (active),4,101% (active),inactive,inactive,inactive,inactive
O=C(C=Cc1ccc(Cl)c(Cl)c1)NCCCCCN1CCCC(CCCNS(=O)(=O)c2cccc3cccnc23)C1 (stereo not given),16%,37%,2,96% (active),inactive,inactive,inactive,inactive
Cc1ccc(CN2CCCN(Cc3cccc(NC(=O)c4cc5ccccc5s4)c3)CC2)cc1,28%,32%,-3,87% (active),inactive,inactive,inactive,inactive
COc1ccc2nccc(N3CCC(NCCNCc4ccc5c(n4)NC(=O)CS5)C3)c2n1 (stereo not given),5%,-4%,-4,100% (active),inactive,inactive,inactive,inactive
CCNc1cc(C(=O)N[C@@H](Cc2ccccc2)[C@H](O)CNC2CCCC2)cc(N2CCCC2=O)c1,98% (active),8%,2,98% (active),inactive,inactive,inactive,inactive
COc1ccc(NC2=C(c3ccccc3)C(=O)c3ccccc32)cn1,84% (active),-9%,2,96% (active),inactive,inactive,inactive,inactive
CC(C)COc1ccc(Cl)cc1Cc1ccc(-c2nc3ccc(CCN4CCCC4)cc3[nH]2)o1,94% (active),34%,1,100% (active),inactive,inactive,inactive,inactive
COc1ccc2c(NN=Cc3cccc([N+](=O)[O-])c3)ccnc2c1,99% (active),-10%,5,101% (active),inactive,inactive,inactive,inactive
CN(c1ccccc1C(=O)Nc1ccccc1Oc1ccccc1)S(=O)(=O)c1ccccc1,80% (active),2%,-2,90% (active),inactive,inactive,inactive,inactive
CCCCOc1cc2[nH]cc(C(=O)OCC)c(=O)c2cc1OCCCC,96% (active),-9%,-2,97% (active),inactive,inactive,inactive,inactive
Cc1cnc(C(=O)Nc2cccc(-c3cccc(-c4nc5c(C)cccc5[nH]4)c3)c2)cn1,45%,15%,-1,99% (active),inactive,inactive,inactive,inactive
Oc1ccc(CC2CCCN(c3nc(NCCCOc4ccccc4-c4ccccc4)nc(N4CCNCC4)n3)C2)cc1 (stereo not given),77% (active),56% (active),-4,95% (active),inactive,inactive,inactive,inactive
CC(=O)Nc1ccc(CN(Cc2ccc(OC(C)(C)C)cc2)Cc2ccc3c(c2)OCCO3)cc1,75% (active),7%,5,91% (active),inactive,inactive,inactive,inactive
